Screens: PubChem, National Center for Advancing Translational Sciences (NCATS)
The list is not random: actives were taken first. Their share in the collection is about 9.2%.
SMN2 splice up: enhancers of SMN2 splice variant expression; AID 1458; Potency, µM (series often up to 46.1 µM), without a hit: at the highest dose activity change, positive = activation, hits mostly activators; HEK293 SMN2-luciferase splicing reporter, luminescence, 30-36 h; hit rate 2.8% among 210,000; note: % of control where 0% means no effect; nearly all actives have a fitted effect of over 55% in size
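qHTS luciferase splicing reporter: luminescence rises when SMN2 exon 7 is included in transfected HEK293 cells. Compound exposure lasted 30-36 h at 37C, with 4.5 mM final sodium butyrate as control, followed by a ONE-Glo read.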
Rab9 promoter act: activates the Rab9 promoter; Huh7 Rab9 promoter-luciferase reporter, luminescence, 24 h; Potency, µM (series often up to 9.22 µM), inactives show at the highest dose activation, negative = inhibition, usual class: activators; hit rate 2.8% among 320,000; AID 485297; note: % of control where 0% means no effect; nearly all actives have a fitted effect of over 60% in size
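Quantitative HTS format; Huh7 Rab9-luciferase reporter cells (1500/well) receive compound 2 h post-plating, incubate 24 h at 37 °C, then get luciferase reagent for 10 min before luminescence reading.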
FLuc modulator: firefly luciferase modulation, counter-screen for miR-21 project. P08659. purified FLuc, Km substrates, luminescence inhibition. Potency, µM (series often up to 57.5 µM), for the others: at the highest dose activity change, negative = inhibition, actives largely listed as inhibitors. hit rate 6.9% among 360,000. AID 588342;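 note: plate controls were vehicle for no effect and reference inhibitor for full effect; nearly all actives have a fitted effect of over 55% in size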
Target sequence (P08659 whole entry, looked up): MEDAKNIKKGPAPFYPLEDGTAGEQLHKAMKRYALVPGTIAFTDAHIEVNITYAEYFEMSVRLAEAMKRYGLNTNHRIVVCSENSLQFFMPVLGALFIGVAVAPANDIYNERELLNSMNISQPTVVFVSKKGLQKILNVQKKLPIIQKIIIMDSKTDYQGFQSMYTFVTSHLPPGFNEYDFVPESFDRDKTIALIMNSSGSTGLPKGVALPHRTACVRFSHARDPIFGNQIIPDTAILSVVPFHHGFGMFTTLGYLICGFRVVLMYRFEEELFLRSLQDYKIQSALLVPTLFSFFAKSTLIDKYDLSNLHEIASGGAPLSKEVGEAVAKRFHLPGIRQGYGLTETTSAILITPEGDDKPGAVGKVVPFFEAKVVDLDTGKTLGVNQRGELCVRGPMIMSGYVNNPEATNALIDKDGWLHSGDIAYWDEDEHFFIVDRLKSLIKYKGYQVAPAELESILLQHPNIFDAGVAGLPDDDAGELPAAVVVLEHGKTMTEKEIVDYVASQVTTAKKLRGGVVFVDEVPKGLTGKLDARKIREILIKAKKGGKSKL
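Biochemical qHTS of compounds, final roughly 60 µM downward over six points, against 10 nM purified firefly luciferase using Km concentrations of substrates (10 uM D-luciferin, 10 uM ATP) in Tris acetate pH 7.5 buffer; luminescence output.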
ELG1 genotox: induces genotoxicity in HEK293T cells with luciferase-tagged ELG1 | hit rate 1.3% among 330,000 | HEK293T ELG1-luciferase reporter, luminescence, 16 h | Potency, µM (top dose mostly 46 µM), without a hit: top-dose activity change, positive = activation, actives largely listed as activators | AID 504466; note: % of control where 0% means no effect; nearly all actives have a fitted effect of over 60% in size
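HEK293T cells expressing luciferase-tagged ELG1 were exposed to compound or DMSO vehicle for 16 hr at 37 °C and 5% CO2. Luciferase activity was then measured with ONE-Glo after 30 min at room temperature.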
ELG1 repair inh: blocks ELG1-dependent DNA repair in HEK293T cells. HEK293T ELG1-luciferase reporter, luminescence, 16 h; DNA damage induced by 5-fluorouridine. Potency, µM (top dose mostly 46.1 µM), for inactives: at the highest dose activity change, negative = inhibition, usual class: inhibitors. hit rate 2.3% among 330,000; note: % is set by controls: 0 for no effect and ±100 for the full control effect; nearly all actives have a fitted effect of over 55% in size
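Cells (2,000 per well) received 5-fluorouridine plus test compound or DMSO and were incubated 16 hr at 37 °C, 5% CO2. Luciferase activity was read by luminescence 30 min after ONE-Glo addition; signal suppression marked inhibition of damage-induced ELG1 function.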
NPC1 promoter act: NPC1 promoter activation; AID 485313; hit rate 2.4% among 320,000; Huh7 NPC1 promoter luciferase reporter, 24 h; Potency, µM (doses to about 9.22 µM), without a hit: at the top dose activation, hits mostly activators; note: % of control where 0% means no effect; nearly all actives have a fitted effect of over 60% in size
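NPC1 promoter–luciferase Huh7 cells; 24 h compound; luminescence.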
Active calls of the source: *; ? = inconclusive; / = not tested or not shown. Calls come from the whole dose curve; as a rule, active = well fitted curve in the direction sought with a large enough effect; inconclusive = small, poorly fitted or top-dose-only effect, or another doubt; inactive = no such curve, though single readings can be large; an effect the other way counts as inactive or inconclusive. Potency is the fitted concentration of half-maximal effect.

SMILES	SMN2 splice up	Rab9 promoter act	FLuc modulator	ELG1 genotox	ELG1 repair inh	NPC1 promoter act
COCC(C)Nc1ncnc2c1cnn2-c1ccc(C)c(C)c1 (configuration not stated)	/	/	6.75µM*	/	/	/
O=C(/C=C/Sc1ccc(C(F)(F)F)cn1)c1ccccc1	/	-37.5%	0.536µM*	6.3%	21.1%	-14.1%
Cc1noc(NS(=O)(=O)c2ccc(NC(=O)c3oc4ccc(Cl)cc4c3C)cc2)c1C	/	16.2%	16.9µM*	15.6%	10.6%	-1.7%
COc1ccc(-c2nnc(N(C)C(=O)C3CCCO3)s2)cc1 (configuration not stated)	11.2µM*	2µM*	13.5µM*	?	?	2.51µM*
Cn1c(=O)cc(OCC(=O)NCCCN2CCN(Cc3ccccc3)CC2)c2ccccc21	?	0.4%	1.7%	18.4µM*	?	-0.2%
Cc1cccc(-n2c(=O)c3c(c4cc(C)ccc4n3C)n(CC(=O)Nc3ccccc3C(F)(F)F)c2=O)c1	3.2%	/	-0.1%	/	/	/
Cc1ccc(-c2noc(-c3ccccc3C(=O)NCc3ccco3)n2)cc1	/	16.5%	5.36µM*	5.9%	17.1%	16.2%
O=C(Cc1ccsc1)Nc1ccc(Cl)cc1Cl	/	7.4%	-3.4%	8.1%	-2.4%	-1.0%
COc1ccccc1N1CCN(c2ncc3c(n2)CCN(Cc2ccc(C)s2)C3)CC1	/	/	-6.8%	/	/	/
COc1ccc(C2C3=C(CCCC3=O)Nc3nc(-c4cc(OC)c(OC)c(OC)c4)nn32)cc1OC (configuration not stated)	8.91µM*	-14.0%	3.1%	20.6µM*	-16.7%	-1.6%
O=C1c2ccccc2C(=O)C1(CO)c1ccccc1	166.2%	?	15.1µM*	-7.8%	?	26.1%
Cc1c(C(=O)N2CCc3ccccc3C2)sc2nc(-c3ccccc3)cn12	2.2%	-0.2%	?	-13.1%	20.6µM*	-3.8%
COc1ccc(O)c(/C=N/NC(=S)Nc2cccnc2)c1	-43.3%	-7.1%	9.53µM*	17.6%	?	11.8%
Cc1ccc(S(=O)(=O)N2CCC(C(=O)Nc3nnc(-c4ccco4)s3)CC2)cc1	28.1%	-0.1%	1.1%	-3.3%	-14.5%	-0.9%
COc1ccc(NC(=O)Cn2nc(C)c([N+](=O)[O-])c2C)cn1	7.5%	-1.0%	0.3%	-1.4%	9.8%	-9.7%
CC(NC(=O)CCc1nnc(Cc2cccc(C(F)(F)F)c2)o1)C1CC1 (configuration not stated)	/	?	26.9µM*	?	?	13.8%
CCN(CC(=O)Nc1ccc2c(c1)OCCO2)c1nc(-c2cccnc2)nc2ccccc12	4.8%	-5.6%	-5.9%	-11.8%	12.6µM*	-0.6%
COc1cc(/C=C/C(=O)OCC(=O)N2CCN(S(=O)(=O)c3ccc(C)cc3C)CC2)ccc1O	4.8%	-2.6%	-0.4%	-5.1%	20.6µM*	-0.6%
CC(=O)Nc1c(C(=O)Nc2cccc(C)c2)nnn1-c1ccc(C)cc1	8.8%	/	16.9µM*	/	/	/
Cc1n[nH]c(=S)n(/N=C/c2cccs2)c1=O	/	1.3%	2.6%	-0.7%	15.6%	-2.7%
O=C(NC1=NCCS1)c1ccccc1OCc1ccc(F)cc1	-4.8%	0.4%	-1.9%	-0.9%	-6.7%	-1.4%
CCc1cc(C(=O)c2ccc(Br)cc2)c(NC(=O)CN(CC)CC)s1	/	-2.8%	0.5%	-0.6%	-26.3%	-8.5%
Cc1cccc(NC(=O)C2CCN(S(=O)(=O)c3c(C)c(C)cc(C)c3C)CC2)n1	/	-3.3%	2.5%	-10.2%	?	0.9%
CCOc1cccc(-c2cc(C(=O)N3N=C(C)CC3(O)C(F)F)c3ccccc3n2)c1 (configuration not stated)	3.3%	-5.2%	23.9µM*	-1.9%	?	-9.5%
CCOc1ccc2nc(NC(NC(=O)CC)(C(=O)OC)C(F)(F)F)sc2c1 (configuration not stated)	-0.1%	1.9%	2.7%	-0.2%	-3.0%	-2.6%
SMILES	SMN2 splice up	Rab9 promoter act	FLuc modulator	ELG1 genotox	ELG1 repair inh	NPC1 promoter act
Cc1cc(-c2ccccc2)n(-c2ccccc2)n1	/	?	15.1µM*	?	?	?
Cc1cc(C(=O)Nc2cc(C)n(Cc3ccc(Cl)cc3)n2)no1	-18.0%	-2.0%	-25.0%	-3.4%	-19.5%	4.7%
Cc1cc(Cl)ccc1OCC(=O)NCCOc1nc(N2CCOCC2)nc(N2CCOCC2)n1	-6.9%	8.2%	5.5%	1.9%	10.3µM*	-3.3%
CC(C)Cc1ccc(C(C)C(=O)Nc2ccccc2O)cc1 (configuration not stated)	/	-31.4%	-0.8%	12.8%	5.8µM*	-10.9%
O=c1c2sccc2nc(SCc2cc(=O)n3ccccc3n2)n1Cc1ccccn1	12.6µM*	3.98µM*	-2.8%	?	?	?
NC(=O)c1ccc(NC(=O)c2ccc3c(c2)OCO3)cc1	12.6µM*	1.58µM*	4.78µM*	18.4µM*	?	1.26µM*
Cc1ccccc1N/C(SCc1ccc(Cl)cc1)=C(/C#N)C(=O)NCc1ccco1	-17.6%	6.2%	0.6%	-0.3%	?	-6.4%
Cc1noc(NS(=O)(=O)c2ccc(NC(=O)c3ccc(Br)cc3)cc2)c1C	-1.4%	/	21.3µM*	/	/	/
COC(C[C@@H](O)[C@@H](C)[C@H](O)COCc1ccccc1)OC	/	-2.3%	-1.2%	-1.0%	9.8%	-4.9%
COc1ncccc1-c1nnn(-c2ccccc2)n1	/	0.708µM*	3.38µM*	8.2µM*	?	1.78µM*
CCCCC(CC)C(=O)N1CCN(C(=O)c2ccco2)CC1 (configuration not stated)	-5.2%	-3.9%	0.5%	-3.5%	11.1%	-7.7%
CC(C)(C)c1ccc(/C=C/C(=O)N2CCOCC2)cc1	3.16µM*	?	10.7µM*	?	?	?
COc1ccc(NC(=O)CCc2nnc3n(C)c(=O)c4sccc4n23)cc1Cl	-1.7%	/	0.4%	/	/	/
CCc1cccc(C)c1NC(=O)Cn1ccn(Cc2ccc(Cl)cc2)c(=O)c1=O	/	/	-6.1%	/	/	/
Cc1ccc(-c2csc3ncnc(NCCN4CCOCC4)c23)cc1	-38.0%	-5.6%	9.9%	-5.0%	?	1.1%
N/C(=N\OC(=O)Cc1ccc(Cl)cc1)c1ccncc1	-4.4%	-3.6%	-4.5%	-1.3%	-8.9%	-2.4%
Cc1nc(-c2ccc(NC(=O)c3ccc(Br)o3)cc2)cs1	/	0.794µM*	1.51µM*	2.91µM*	?	1.78µM*
Oc1ccc(-c2cnc(-c3ccc(O)cc3)nc2)cc1	/	?	1.07µM*	2.91µM*	?	1.12µM*
CCC(=O)Nc1cccc(-c2ccc(N3CCC(C)CC3)nn2)c1	/	0.316µM*	0.135µM*	0.731µM*	?	0.316µM*
COc1cc(/C=C(\C#N)c2nc3ccccc3s2)cc([N+](=O)[O-])c1O	5.9%	-6.0%	8.49µM*	-6.4%	?	-3.9%
Clc1ccc(Cn2c(/C=C/c3ccco3)nc3ccccc32)cc1	94.6%	3.55µM*	10.7µM*	14.2%	?	?
CCC(C)Sc1nnc(NC(=O)C2CCN(C(=O)c3ccco3)CC2)s1 (configuration not stated)	/	1.7%	3.0%	0.7%	-7.6%	1.8%
